Measurements from PubChem BioAssay (NCI).
About 79,000 compounds went through this panel and 15% of them were active in at least one assay; those are over-represented in the sample as a whole. Calls of active or inactive are those of the source. No stated cut-off is given here; in the data, active means growth inhibition above about 70%; inactive means the rest.

Columns and labels:
[1] = NCI Yeast Anticancer Drug Screen. Data for the rad52 strain (AID 147);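 further: 0% = growth of vehicle-treated control cultures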; conditions: S. cerevisiae rad52 mutant growth inhibition, stronger effect = higher value
Summary of the method: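 The repair-mutant yeast strain was incubated with compounds, then growth was read and inhibition derived relative to vehicle.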

[2] = NCI Yeast Anticancer Drug Screen. Data for the wt1 strain (AID 149);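 further: 0% = growth of vehicle-treated wt1 cultures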; conditions: S. cerevisiae wt1 strain (SPY 50644) growth inhibition, stronger effect = higher value
Summary of the method: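 wt1 strain grown with compound or vehicle; inhibition taken from the growth difference.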

[3] = NCI Yeast Anticancer Drug Screen. Data for the rad50EPP+ strain (AID 151);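 further: 0% = growth of vehicle-treated control cultures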; conditions: S. cerevisiae rad50 mutant strain, stronger effect = higher value
Summary of the method: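 Vehicle-normalised growth inhibition; rad50EPP+ yeast strain, altered in DNA damage repair, compound-treated.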

[4] = NCI Yeast Anticancer Drug Screen. Data for the mgt1 strain (AID 153); conditions: S. cerevisiae mgt1 mutant growth inhibition, stronger effect = higher value
Summary of the method: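 Vehicle-normalized growth inhibition is determined in mgt1 yeast, a strain selected for a defined alteration in DNA repair or cell cycle control.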

[5] = NCI Yeast Anticancer Drug Screen. Data for the rad50 strain (AID 155);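 further: 0% = growth of vehicle-only cultures of the same strain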; conditions: S. cerevisiae rad50 strain growth inhibition, stronger effect = higher value
Summary of the method: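 DNA repair mutant yeast, compound exposure, growth read-out; inhibition is taken relative to vehicle.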

[6] = NCI Yeast Anticancer Drug Screen. Data for the mec2-1 strain (AID 157); conditions: S. cerevisiae mec2-1 strain, stronger effect = higher value
Summary of the method: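 Mutant yeast (mec2-1) grown with compound; growth inhibition relative to vehicle control reported.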

[7] = NCI Yeast Anticancer Drug Screen. Data for the rad14 strain (AID 159);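 further: 0% = growth of vehicle-treated control cultures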; conditions: S. cerevisiae rad14 strain growth inhibition, stronger effect = higher value
Summary of the method: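 DNA repair-defective yeast, compound-exposed; % growth inhibition derived by comparison with vehicle-treated controls.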

[8] = NCI Yeast Anticancer Drug Screen. Data for the sgs1 mgt1 strain (AID 161);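 further: 0% = growth of cultures given vehicle only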; conditions: S. cerevisiae sgs1 mgt1 strain, stronger effect = higher value
Summary of the method: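 Yeast cells carrying a defined DNA-repair defect were exposed to test compounds. Growth inhibition was measured relative to vehicle-treated controls.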

[9] = NCI Yeast Anticancer Drug Screen. Data for the CLN2oe strain (AID 163);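 further: 0% = growth of vehicle-only control cultures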; conditions: S. cerevisiae CLN2oe strain, stronger effect = higher value
Summary of the method: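 Compounds are applied to yeast harbouring a defined cell-cycle control change; reduced growth compared with vehicle-treated controls gives the value.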

[10] = NCI Yeast Anticancer Drug Screen. Data for the cln2 rad14 strain (AID 165);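 further: 0% = growth equal to vehicle treated cultures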; conditions: S. cerevisiae cln2 rad14 strain, stronger effect = higher value
Summary of the method: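 Readout is yeast growth inhibition versus vehicle-treated controls, using a strain with cln2 and rad14 alterations exposed to compound.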

[11] = NCI Yeast Anticancer Drug Screen. Data for the bub3 strain (AID 167); conditions: S. cerevisiae bub3 mutant strain, stronger effect = higher value
Summary of the method: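 In this screen, a yeast mutant lacking normal mitotic checkpoint function is challenged with compound. Relative growth versus vehicle gives the inhibition value.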

[12] = NCI Yeast Anticancer Drug Screen. Data for the wt2 strain (AID 169);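 further: 0% = growth of vehicle-treated yeast cultures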; conditions: S. cerevisiae wt2 strain growth inhibition, stronger effect = higher value
Summary of the method: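 Against vehicle-treated controls, the growth of yeast exposed to each compound was compared, and the inhibition was recorded.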

[13] = NCI Yeast Anticancer Drug Screen. Data for the mlh1 strain (AID 171);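 further: 0% = growth of vehicle-treated control cultures of the same strain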; conditions: S. cerevisiae mlh1 strain growth inhibition, stronger effect = higher value
Summary of the method: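 Measured: yeast growth. Reference: vehicle-treated controls. Organism: strain with a defined alteration affecting DNA damage repair or cell cycle control, treated with compound.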

[14] = NCI Yeast Anticancer Drug Screen. Data for the sgs1 strain (AID 173);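 further: 0% = growth of vehicle-only control cultures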; conditions: S. cerevisiae sgs1 mutant, stronger effect = higher value
Summary of the method: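 Each compound was added to cultures of the altered yeast strain. Growth was recorded, and inhibition was derived by comparison with vehicle controls.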

[15] = NCI Yeast Anticancer Drug Screen. Data for the mlh1 rad18 strain (AID 175); conditions: S. cerevisiae mlh1 rad18 strain growth inhibition, stronger effect = higher value
Summary of the method: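 Genetically defined yeast (DNA repair-deficient) exposed to compounds; growth inhibition determined relative to vehicle.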

[16] = NCI Yeast Anticancer Drug Screen. Data for the rad18 strain (AID 177); conditions: S. cerevisiae rad18 mutant growth inhibition, stronger effect = higher value
Summary of the method: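 Vehicle-treated cultures served as the baseline for scoring compound-induced growth inhibition in DNA-repair-mutant yeast.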

[17] = at 5.0 µM (retest, dose inferred, filed as 0.5)
[18] = at 50.0 µM (retest, dose inferred, filed as 5.0)

Measured: growth inhibition

COC(=O)c1c(C)ccc2c(O)c3c(cc12)C(=O)c1c2c(cc(O)c1C3=O)C1(C)OC(C)(O2)C(O)C(N(C)C)C1O (stereo unspecified)
inactive: [1]; at 1.2 µM 2% | [1]; at 3.7 µM 17% | [1]; at 11.0 µM 68% | [2]; at 1.2 µM 5% | [2]; at 3.7 µM 1% | [2]; at 11.0 µM 22% | [3]; at 1.2 µM -2% | [3]; at 3.7 µM 17% | [3]; at 11.0 µM 51% | [3]; at 100.0 µM 67% | [4]; at 1.2 µM 0% | [4]; at 3.7 µM 10% | [4]; at 11.0 µM 23% | [5]; at 1.2 µM 4% | [5]; at 3.7 µM 35% | [5]; [17] 10% | [6]; at 1.2 µM -3% | [6]; at 3.7 µM 3% | [6]; [17] 6% | [7]; at 1.2 µM 0% | [7]; at 3.7 µM 18% | [8]; [17] -11% | [9]; at 1.2 µM -7% | [9]; at 3.7 µM 0% | [9]; at 11.0 µM 39% | [10]; [17] 39% | [11]; at 1.2 µM -4% | [11]; at 3.7 µM -2% | [11]; [17] -19% | [11]; at 11.0 µM 64% | [12]; at 1.2 µM -1% | [12]; at 3.7 µM 4% | [12]; at 11.0 µM 39% | [13]; at 1.2 µM 2% | [13]; at 3.7 µM 19% | [13]; at 11.0 µM 68% | [14]; at 1.2 µM 0% | [14]; at 3.7 µM 7% | [14]; at 11.0 µM 44% | [15]; [17] 1% | [16]; at 1.2 µM 1% | [16]; at 3.7 µM 25%
active: [1]; at 33.0 µM 94% | [1]; at 100.0 µM 91% | [2]; at 33.0 µM 79% | [2]; at 100.0 µM 94% | [3]; at 33.0 µM 74% | [4]; at 33.0 µM 95% | [4]; at 100.0 µM 94% | [5]; at 11.0 µM 90% | [5]; at 33.0 µM 92% | [5]; [18] 98% | [5]; at 50.0 µM 97% | [5]; at 100.0 µM 84% | [6]; at 11.0 µM 70% | [6]; at 33.0 µM 97% | [6]; [18] 98% | [6]; at 50.0 µM 95.5% | [6]; at 100.0 µM 88% | [7]; at 11.0 µM 98% | [7]; at 33.0 µM 95% | [7]; at 100.0 µM 89% | [8]; [18] 95% | [8]; at 50.0 µM 97.8% | [9]; at 33.0 µM 94% | [9]; at 100.0 µM 92% | [10]; [18] 97% | [10]; at 50.0 µM 92.9% | [11]; at 33.0 µM 96% | [11]; [18] 98% | [11]; at 50.0 µM 95.7% | [11]; at 100.0 µM 89% | [12]; at 33.0 µM 97% | [12]; at 100.0 µM 94% | [13]; at 33.0 µM 97% | [13]; at 100.0 µM 95% | [14]; at 33.0 µM 96% | [14]; at 100.0 µM 91% | [15]; [18] 98% | [15]; at 50.0 µM 96.5% | [16]; at 11.0 µM 80% | [16]; at 33.0 µM 95% | [16]; at 100.0 µM 88%

CCOP(=S)(S)OCC.[Pd]
inactive: [1]; at 1.2 µM 5% | [1]; at 3.7 µM 45% | [2]; at 1.2 µM 2% | [2]; at 3.7 µM 55% | [3]; at 1.2 µM 0% | [3]; at 3.7 µM 11% | [3]; at 11.0 µM 24% | [3]; at 33.0 µM 20% | [3]; at 100.0 µM 8% | [4]; at 1.2 µM -2% | [4]; at 3.7 µM 17% | [4]; at 11.0 µM 68% | [5]; at 1.2 µM 12% | [5]; at 3.7 µM 57% | [5]; [17] 67% | [5]; [18] 32% | [6]; at 1.2 µM 10% | [6]; at 3.7 µM 67% | [6]; [18] 51% | [6]; at 50.0 µM 67.9% | [7]; at 1.2 µM 0% | [7]; at 3.7 µM 17% | [7]; at 11.0 µM 60% | [8]; [17] 57% | [8]; [18] 36% | [9]; at 1.2 µM -3% | [9]; at 3.7 µM 20% | [9]; at 11.0 µM 59% | [10]; [17] 23% | [10]; [18] 9% | [11]; at 1.2 µM 6% | [11]; at 3.7 µM 63% | [12]; at 1.2 µM -2% | [12]; at 3.7 µM 59% | [13]; at 1.2 µM 4% | [13]; at 3.7 µM 56% | [14]; at 1.2 µM 13% | [15]; [18] 56% | [16]; at 1.2 µM 15%
active: [1]; at 11.0 µM 75% | [1]; at 33.0 µM 82% | [1]; at 100.0 µM 80% | [2]; at 11.0 µM 93% | [2]; at 33.0 µM 89% | [2]; at 100.0 µM 83% | [4]; at 33.0 µM 82% | [4]; at 100.0 µM 82% | [5]; at 11.0 µM 95% | [5]; at 33.0 µM 91% | [5]; at 50.0 µM 79.4% | [5]; at 100.0 µM 92% | [6]; [17] 80% | [6]; at 11.0 µM 95% | [6]; at 33.0 µM 87% | [6]; at 100.0 µM 85% | [7]; at 33.0 µM 75% | [7]; at 100.0 µM 75% | [8]; at 50.0 µM 76.1% | [9]; at 33.0 µM 76% | [9]; at 100.0 µM 77% | [10]; at 50.0 µM 76.5% | [11]; [17] 84% | [11]; at 11.0 µM 94% | [11]; at 33.0 µM 90% | [11]; [18] 86% | [11]; at 50.0 µM 80.9% | [11]; at 100.0 µM 83% | [12]; at 11.0 µM 95% | [12]; at 33.0 µM 91% | [12]; at 100.0 µM 85% | [13]; at 11.0 µM 94% | [13]; at 33.0 µM 88% | [13]; at 100.0 µM 84% | [14]; at 3.7 µM 77% | [14]; at 11.0 µM 95% | [14]; at 33.0 µM 93% | [14]; at 100.0 µM 88% | [15]; [17] 83% | [15]; at 50.0 µM 79.5% | [16]; at 3.7 µM 86% | [16]; at 11.0 µM 98% | [16]; at 33.0 µM 96% | [16]; at 100.0 µM 93%
